Data taken from the supplement of paper PMC8728848.
Shown is part of a subset that was picked to be rich in the strongest signals.

Experiments:
Experiment in all cases: glycan array binding signal (z-score within array); higher = stronger binding
Conditions in all cases: glycan notation: IUPAC condensed, linker removed
[1] = molecular target: Fuc(a1-2)Gal(b1-3)GalNAc(b1-4)[Neu5Ac(a2-3)]Gal(b1-4)Glc
In short: (§1)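 Glycan array data were curated from 3228 arrays in the Consortium for Functional Glycomics database and kept only where the protein sequence was available. Glycan names were converted to IUPAC-condensed notation, and columns mapping to the same glycan were averaged. The binding signal is a within-array Z-score, averaged across arrays of the same protein sequence at different concentrations or buffers and across linkers. Negative Z-scores can be read as non-binding.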

[2] = molecular target: Fuc(a1-2)Gal(b1-4)[Fuc(a1-3)]GlcNAc
In short: as §1

[3] = molecular target: Fuc(a1-2)Gal(b1-4)[Fuc(a1-3)]GlcNAc(b1-3)Gal(b1-4)[Fuc(a1-3)]GlcNAc
In short: as §1

[4] = molecular target: Fuc(a1-3)[Gal3S(b1-4)]GlcNAc
In short: as §1

[5] = molecular target: Fuc(a1-3)[Gal3S(b1-4)]GlcNAc6S
In short: as §1

Gal(a1-3)Gal(b1-3)GlcNAc = molecular target: Gal(a1-3)Gal(b1-3)GlcNAc
In short: as §1

[6] = molecular target: Gal(a1-3)Gal(b1-4)[Fuc(a1-3)]GlcNAc
In short: as §1

Gal(a1-3)GalNAc = molecular target: Gal(a1-3)GalNAc
In short: as §1

Gal3S(b1-4)Glc = molecular target: Gal3S(b1-4)Glc
In short: as §1

Gal3S6S(b1-4)GlcNAc = molecular target: Gal3S6S(b1-4)GlcNAc
In short: as §1

Gal4S6S(b1-4)GlcNAc = molecular target: Gal4S6S(b1-4)GlcNAc
In short: as §1

GlcNAc3Prop(b1-4)GlcNAc = molecular target: GlcNAc3Prop(b1-4)GlcNAc
In short: as §1

Kdn(a2-3)Gal(b1-4)GlcNAc = molecular target: Kdn(a2-3)Gal(b1-4)GlcNAc
In short: as §1

[7] = molecular target: Man(a1-2)Man(a1-3)[Man(a1-2)Man(a1-6)]Man(a1-6)[Man(a1-2)Man(a1-2)Man(a1-3)]Man
In short: as §1

Neu5Ac(a2-3)Gal = molecular target: Neu5Ac(a2-3)Gal
In short: as §1

[8] = molecular target: Neu5Ac(a2-3)Gal(b1-3)GalNAc(b1-4)[Neu5Ac(a2-3)]Gal(b1-4)Glc
In short: as §1

[9] = molecular target: Neu5Ac(a2-3)Gal(b1-3)GlcNAc6S
In short: as §1

[10] = molecular target: Neu5Ac(a2-3)Gal(b1-3)[Neu5Ac(a2-3)Gal(b1-4)]GlcNAc
In short: as §1

[11] = molecular target: Neu5Ac(a2-3)Gal(b1-4)GlcNAc(b1-2)Man(a1-3)[GlcNAc(b1-2)Man(b1-4)GlcNAc(b1-2)Man(a1-6)]Man(b1-4)GlcNAc(b1-4)GlcNAc
In short: as §1

[12] = molecular target: Neu5Ac(a2-3)Gal(b1-4)GlcNAc6S
In short: as §1

[13] = molecular target: Neu5Ac(a2-3)Gal6S(b1-4)[Fuc(a1-3)]GlcNAc
In short: as §1

[14] = molecular target: Neu5Ac(a2-3)[GalNAc(b1-4)]Gal(b1-4)GlcNAc
In short: as §1

[15] = molecular target: Neu5Ac(a2-3)[Neu5Ac(a2-6)]GalNAc
In short: as §1

[16] = molecular target: Neu5Ac(a2-6)Gal(b1-4)GlcNAc(b1-3)Gal(b1-4)[Fuc(a1-3)]GlcNAc(b1-3)Gal(b1-4)[Fuc(a1-3)]GlcNAc
In short: as §1

[17] = molecular target: Neu5Ac(a2-6)GalNAc(b1-4)GlcNAc
In short: as §1

[18] = molecular target: Neu5Ac9Ac(a2-6)Gal(b1-4)GlcNAc
In short: as §1

[19] = molecular target: Neu5Gc(a2-3)Gal(b1-4)GlcNAc
In short: as §1

B1: MIC1 (Toxoplasma gondii), O00834 (protein)
chain: MGQALFLTVLLPVLFGVGPEAYGEASHSHSPASGRYIQQMLDQRCQEIAAELCQSGLRKMCVPSSRIVARNAVGITHQNTLQWRCFDTASLLESNQENNGVNCVDDCGHTIPCPGGVHRQNSNHATRHEILSKLVEEGVQRFCSPYQASANKYCNDKFPGTIARRSKGFGNNVEVAWRCYEKASLLYSVYAECASNCGTTWYCPGGRRGTSTELDKRHYTEEEGIRQAIGSVDSPCSEVEVCLPKDENPPLCLDESGQISRTGGGPPSQPPEMQQPADRSDERGGGKEQSPGGEAQPDHPTKGGNIDLPEKSTSPEKTPKTEIHGDSTKATLEEGQQLTLTFISTKLDVAVGSCHSLVANFLDGFLKFQTGSNSAFDVVEVEEPAGPAVLTIGLGHKGRLAVVLDYTRLNAALGSAAYVVEDSGCSSSEEVSFQGVGSGATLVVTTLGESPTAVSA
**Q.** Which results are given for B1?
**A.** glycan array binding signal (z-score) [1]: -0.232; glycan array binding signal (z-score) [2]: -0.213; glycan array binding signal (z-score) [3]: -0.138; glycan array binding signal (z-score) [4]: -0.041; glycan array binding signal (z-score) [5]: -0.233; glycan array binding signal (z-score) (Gal(a1-3)Gal(b1-3)GlcNAc): -0.059; glycan array binding signal (z-score) [6]: -0.014; glycan array binding signal (z-score) (Gal(a1-3)GalNAc): -0.139; glycan array binding signal (z-score) (Gal3S(b1-4)Glc): -0.149; glycan array binding signal (z-score) (Gal3S6S(b1-4)GlcNAc): -0.228; glycan array binding signal (z-score) (Gal4S6S(b1-4)GlcNAc): -0.218; glycan array binding signal (z-score) (GlcNAc3Prop(b1-4)GlcNAc): -0.196; glycan array binding signal (z-score) (Kdn(a2-3)Gal(b1-4)GlcNAc): -0.256; glycan array binding signal (z-score) [7]: -0.307; glycan array binding signal (z-score) (Neu5Ac(a2-3)Gal): -0.068; glycan array binding signal (z-score) [8]: -0.19; glycan array binding signal (z-score) [9]: 0.131; glycan array binding signal (z-score) [10]: 4.31; glycan array binding signal (z-score) [11]: 3.01; glycan array binding signal (z-score) [12]: 6.25; glycan array binding signal (z-score) [13]: -0.178; glycan array binding signal (z-score) [14]: 5.43; glycan array binding signal (z-score) [15]: -0.313; glycan array binding signal (z-score) [16]: -0.268; glycan array binding signal (z-score) [17]: -0.152; glycan array binding signal (z-score) [18]: -0.294; glycan array binding signal (z-score) [19]: 9.71
